In PubChem BioAssay (NCI):
Compounds without any hit were thinned out: in the full panel of roughly 83,000, 20% have a hit.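 Method: cells in 96-well plates; compound added at one concentration; 48 h incubation; percent growth measured; values under 10 scored active.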 Active and inactive are the calls of the source.

Experiments:
Assay in all cases: NCI-60 one-dose screen, 48 h (100 = growth as untreated, 0 = no growth, -100 = all killed)
Conditions in all cases: 10 µM unless noted
NCI-H23 lung = system: NCI-H23 lung
NCI-H226 lung = system: NCI-H226 lung
NCI-H322M lung = system: NCI-H322M lung
HOP-62 NSCLC = system: HOP-62 NSCLC
NCI-H460 lung = system: NCI-H460 lung
HOP-92 NSCLC = system: HOP-92 NSCLC
NCI-H522 lung = system: NCI-H522 lung
A549/ATCC NSCLC = system: A549/ATCC NSCLC
786-0 renal = system: 786-0 renal
COLO 205 colon = system: COLO 205 colon

Measured: growth

Cc1ccc(C(=O)Nc2ccc(CNCCN3CCOCC3)c(C(F)(F)F)c2)cc1C#Cc1cnc2cccnn12
inactive: NCI-H23 lung 21.5% | NCI-H226 lung 20.5% | NCI-H322M lung 47.9% | HOP-62 NSCLC 15.4% | NCI-H460 lung 18.9% | A549/ATCC NSCLC 19.2% | 786-0 renal 14.2%
active: HOP-92 NSCLC -11.9% | NCI-H522 lung 4.82% | COLO 205 colon -18.8%

CCN1CCN(c2ccc(NC(=O)Nc3ccc4c(ccn4-c4ccnc(C(=O)NC)c4)c3)cc2C(F)(F)F)CC1
inactive: NCI-H23 lung 81.8% | NCI-H226 lung 92.8% | NCI-H322M lung 85.5% | HOP-62 NSCLC 79.1% | NCI-H460 lung 75.6% | HOP-92 NSCLC 84.7% | NCI-H522 lung 105% | A549/ATCC NSCLC 91.3% | 786-0 renal 10.3% | COLO 205 colon 97.9%

CN1c2ccccc2Sc2cc(/C=N/Nc3ccnc4cc(Cl)ccc34)ccc21
inactive: NCI-H23 lung 91.6% | NCI-H226 lung 90.5% | NCI-H322M lung 107% | HOP-62 NSCLC 96.6% | NCI-H460 lung 104% | HOP-92 NSCLC 82.1% | NCI-H522 lung 99.2% | A549/ATCC NSCLC 83.3% | 786-0 renal 89.3% | COLO 205 colon 101%

COc1ccc(/C=N/NC(=O)c2c(N)nn(C)c2Nc2ccccc2)cc1
inactive: NCI-H23 lung 66.9% | NCI-H226 lung 51.6% | NCI-H322M lung 90% | HOP-62 NSCLC 38.8% | NCI-H460 lung 14.6% | HOP-92 NSCLC 46.8% | NCI-H522 lung 19.3% | A549/ATCC NSCLC 57.1% | 786-0 renal 58% | COLO 205 colon 35.8%

CCOC(=O)c1ccc(NC2=CC(=O)C(C)=C(C)C2=O)cc1
inactive: NCI-H23 lung 51% | NCI-H226 lung 95.6% | NCI-H322M lung 104% | HOP-62 NSCLC 70.5% | NCI-H460 lung 98.4% | HOP-92 NSCLC 113% | NCI-H522 lung 87.5% | A549/ATCC NSCLC 117% | 786-0 renal 106% | COLO 205 colon 115%

CN(C)c1ccc(-c2cc(-c3c[nH]c4ccccc34)nc(N)c2C#N)cc1
active: NCI-H460 lung 7.07% | NCI-H522 lung 2.93%
inactive: NCI-H23 lung 54.8% | NCI-H226 lung 62.8% | NCI-H322M lung 69.5% | HOP-62 NSCLC 33.3% | HOP-92 NSCLC 27.5% | A549/ATCC NSCLC 25.4% | 786-0 renal 17.5% | COLO 205 colon 22.1%

CNc1sc(S(=O)(=O)NC)nc1S(=O)(=O)c1ccc(C)cc1
inactive: NCI-H23 lung 102% | NCI-H226 lung 92.5% | NCI-H322M lung 96.4% | HOP-62 NSCLC 99.4% | NCI-H460 lung 109% | HOP-92 NSCLC 84.9% | NCI-H522 lung 94.5% | A549/ATCC NSCLC 98.8% | 786-0 renal 99.4% | COLO 205 colon 112%

Cc1ccc(S(=O)(=O)NCCCNc2nccc(-c3[nH]c(-c4ccccc4)nc3-c3ccc(F)c(O)c3)n2)cc1
inactive: NCI-H23 lung 96.2% | NCI-H226 lung 93.2% | NCI-H322M lung 109% | HOP-62 NSCLC 112% | NCI-H460 lung 82.1% | HOP-92 NSCLC 93.7% | NCI-H522 lung 80.1% | A549/ATCC NSCLC 80.4% | 786-0 renal 104% | COLO 205 colon 91.9%

COc1ccc(/C=N/NC(=O)c2c(N)nn(C)c2Nc2ccccc2)cc1Oc1ccccc1
inactive: NCI-H23 lung 90.4% | NCI-H226 lung 91.9% | NCI-H322M lung 89.4% | HOP-62 NSCLC 96.5% | NCI-H460 lung 102% | HOP-92 NSCLC 51.3% | NCI-H522 lung 93.8% | A549/ATCC NSCLC 89.1% | 786-0 renal 101% | COLO 205 colon 117%

CCOC(=O)c1cccc(NC2=C(Cl)C(=O)C(C)=C(C)C2=O)c1
inactive: NCI-H23 lung 91.9% | NCI-H226 lung 100% | NCI-H322M lung 105% | HOP-62 NSCLC 103% | NCI-H460 lung 101% | HOP-92 NSCLC 54.2% | NCI-H522 lung 95% | A549/ATCC NSCLC 102% | 786-0 renal 105% | COLO 205 colon 122%

Cn1c2nc3ccccc3c-2cc2ccccc21
inactive: NCI-H23 lung 44.9% | NCI-H226 lung 53% | HOP-62 NSCLC 51.3% | NCI-H460 lung 13.4% | HOP-92 NSCLC 57.2% | NCI-H522 lung 41.6% | A549/ATCC NSCLC 28.4% | 786-0 renal 38% | COLO 205 colon 26%
active: NCI-H322M lung 4.32%

CC1CC(=O)C2=C(C1)Nc1ccc(Br)cc1CC2c1c[nH]c2ccc(Br)cc12 (stereo not given)
inactive: NCI-H23 lung 66.8% | NCI-H226 lung 65.5% | NCI-H322M lung 70.9% | HOP-62 NSCLC 65.2% | NCI-H460 lung 34.5% | HOP-92 NSCLC 76.6% | NCI-H522 lung 18.4% | A549/ATCC NSCLC 42.3% | 786-0 renal 51.2% | COLO 205 colon 66.2%

O=C(N/N=C\c1ccc(F)cc1)c1ccc2nc(-c3ccc(Br)cc3)[nH]c2c1
active: NCI-H23 lung 0.752% | NCI-H460 lung -64.4% | A549/ATCC NSCLC -3.93% | 786-0 renal -32%
inactive: NCI-H226 lung 32.9% | NCI-H322M lung 68.1% | HOP-62 NSCLC 25.1% | HOP-92 NSCLC 53.3% | NCI-H522 lung 81% | COLO 205 colon 19.2%

COC(=O)c1ccc(NC2=C(Cl)C(=O)C(C)=C(C)C2=O)cc1
inactive: NCI-H23 lung 68.5% | NCI-H226 lung 72.9% | NCI-H322M lung 99.6% | HOP-62 NSCLC 66.2% | NCI-H460 lung 79.3% | HOP-92 NSCLC 64.9% | NCI-H522 lung 53.1% | A549/ATCC NSCLC 81.5% | 786-0 renal 84.9% | COLO 205 colon 104%

Clc1ccc2[nH]cc(-c3cncn3CCc3ccc4c(c3)OCO4)c2c1
inactive: NCI-H23 lung 62.9% | NCI-H226 lung 56.8% | NCI-H322M lung 75.5% | HOP-62 NSCLC 85.5% | NCI-H460 lung 81.6% | NCI-H522 lung 69.2% | A549/ATCC NSCLC 73.2% | 786-0 renal 73.7% | COLO 205 colon 80.5%
active: HOP-92 NSCLC 9.07%

CCc1cc(OC(=O)N2CCN(CCC(C)(COC(C)(C)C)COC(C)(C)C)CC2)ccc1Nc1cc(-c2ccc(-n3cccn3)cc2)[nH]n1
inactive: NCI-H23 lung 83.9% | NCI-H226 lung 67.1% | NCI-H322M lung 101% | HOP-62 NSCLC 91.7% | NCI-H460 lung 74.4% | HOP-92 NSCLC 73.1% | NCI-H522 lung 80.7% | A549/ATCC NSCLC 81.1% | 786-0 renal 85.8% | COLO 205 colon 80.8%

Cc1ccc(/C=N/Nc2nc(Nc3ccccc3)nc(Nc3ccc(S(N)(=O)=O)cc3)n2)cc1
inactive: NCI-H23 lung 76.7% | NCI-H226 lung 79.3% | NCI-H322M lung 90.8% | HOP-62 NSCLC 86.8% | NCI-H460 lung 54.7% | HOP-92 NSCLC 112% | NCI-H522 lung 89.5% | A549/ATCC NSCLC 83.2% | 786-0 renal 46.9% | COLO 205 colon 83.9%

O=C(CCCCCCNC(=O)C(O)(O)C(F)(F)F)Nc1ncc(-c2ccccc2)s1
active: NCI-H23 lung -1.99% | NCI-H322M lung 3.47% | HOP-62 NSCLC -6.52% | NCI-H460 lung 2.92% | HOP-92 NSCLC -19.4% | NCI-H522 lung -38.1% | A549/ATCC NSCLC -12.9% | COLO 205 colon -73.3%
inactive: NCI-H226 lung 14.9% | 786-0 renal 17.1%

Cc1cc2nc(C(Cl)Cl)nc(-c3ccc(S(=O)(=O)N(C)C)cc3)n2n1
inactive: NCI-H23 lung 44.4% | NCI-H226 lung 71.8% | NCI-H322M lung 69.3% | HOP-62 NSCLC 32.8% | NCI-H460 lung 27.5% | HOP-92 NSCLC 50% | NCI-H522 lung 76.9% | A549/ATCC NSCLC 37% | 786-0 renal 94.5% | COLO 205 colon 25.2%

Cn1cc(-c2nnc(N)nc2-c2c[nH]c3ccc(F)cc23)c2cc(Br)ccc21
active: NCI-H522 lung -0.551% | COLO 205 colon 9.15%
inactive: NCI-H23 lung 26.4% | NCI-H226 lung 27.4% | NCI-H322M lung 41.8% | HOP-62 NSCLC 30.9% | NCI-H460 lung 13.8% | HOP-92 NSCLC 56.5% | A549/ATCC NSCLC 38.6% | 786-0 renal 21.5%

CCc1nnc(NC(=O)c2cc(-c3ccc(Cl)cc3Cl)oc2C)s1
inactive: NCI-H23 lung 85.7% | NCI-H226 lung 85.6% | NCI-H322M lung 85.4% | HOP-62 NSCLC 96% | NCI-H460 lung 53.9% | HOP-92 NSCLC 92% | NCI-H522 lung 79.4% | A549/ATCC NSCLC 77.1% | 786-0 renal 95.9% | COLO 205 colon 105%

Brc1cccc(-c2cc(-c3cnc4c(c3)OCCO4)n[nH]2)c1
inactive: NCI-H23 lung 52.4% | NCI-H226 lung 65.6% | NCI-H322M lung 45.2% | HOP-62 NSCLC 65% | NCI-H460 lung 17.4% | HOP-92 NSCLC 101% | NCI-H522 lung 19.6% | A549/ATCC NSCLC 36.8% | 786-0 renal 79% | COLO 205 colon 34.9%

C/C(=N\NC(=O)Nc1ccccc1)c1nnn(-c2ccc([N+](=O)[O-])cc2)c1C
inactive: NCI-H23 lung 94.7% | NCI-H226 lung 100% | NCI-H322M lung 99.1% | HOP-62 NSCLC 111% | NCI-H460 lung 108% | HOP-92 NSCLC 120% | NCI-H522 lung 99.9% | A549/ATCC NSCLC 107% | 786-0 renal 102% | COLO 205 colon 112%

CC(C)C(/C=C/c1[nH]ncc1-c1cc(Cl)ccc1O)N1CCOCC1 (stereo not given)
inactive: NCI-H23 lung 96.7% | NCI-H226 lung 85.2% | NCI-H322M lung 88.7% | HOP-62 NSCLC 92.3% | NCI-H460 lung 105% | HOP-92 NSCLC 88.4% | NCI-H522 lung 95.8% | A549/ATCC NSCLC 96.7% | 786-0 renal 101% | COLO 205 colon 109%

CC1(C)CC[C@]2(C(=O)NCCCCCCN(CCCN)CCCN)CC[C@]3(C)C(=CC[C@@H]4[C@@]5(C)CC[C@H](O)C(C)(C)[C@@H]5CC[C@]43C)[C@@H]2C1
inactive: NCI-H23 lung 105% | NCI-H226 lung 100% | NCI-H322M lung 95.1% | HOP-62 NSCLC 111% | NCI-H460 lung 102% | HOP-92 NSCLC 101% | NCI-H522 lung 101% | A549/ATCC NSCLC 93.1% | 786-0 renal 91.5% | COLO 205 colon 102%

O=C(/C=C/c1ccc(Cl)c(Cl)c1)Nc1ncc(Cc2ccc(Cl)c(Cl)c2)s1
inactive: NCI-H23 lung 70.4% | NCI-H226 lung 70.7% | NCI-H322M lung 58.5% | HOP-62 NSCLC 50.9% | NCI-H460 lung 28.3% | HOP-92 NSCLC 92.7% | NCI-H522 lung 40.4% | A549/ATCC NSCLC 53.5% | 786-0 renal 78.8%
active: COLO 205 colon 4.63%
